Assay outcomes from PubChem.
The list is not random: actives were taken first. Their share in the collection is about 3.2%.
Mtb UGM inh – blocks M. tuberculosis UGM enzyme. inhibition, % at 10 µM. AID 504406. purified UGM, fluorescence polarization probe displacement. P9WIQ1. 320,000 compounds, 0.06% hits; in the data active = inhibition above about 10%, passing the limit was not always enough
Target sequence (P9WIQ1 whole entry, looked up): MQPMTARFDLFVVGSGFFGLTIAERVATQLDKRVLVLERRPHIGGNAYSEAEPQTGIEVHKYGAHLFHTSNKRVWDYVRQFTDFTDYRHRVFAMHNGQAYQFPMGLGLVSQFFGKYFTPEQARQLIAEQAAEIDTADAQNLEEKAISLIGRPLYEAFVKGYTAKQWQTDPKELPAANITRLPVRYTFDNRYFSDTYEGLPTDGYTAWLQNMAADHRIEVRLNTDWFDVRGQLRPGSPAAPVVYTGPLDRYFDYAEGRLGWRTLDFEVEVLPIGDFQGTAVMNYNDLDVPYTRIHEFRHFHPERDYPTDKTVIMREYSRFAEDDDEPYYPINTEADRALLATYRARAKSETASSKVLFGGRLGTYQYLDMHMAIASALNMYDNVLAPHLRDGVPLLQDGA
FBA Mtb inh – inhibits M. tuberculosis FBA enzyme; purified M. tuberculosis FBA, fluorescence read-out; P9WQA3; inhibition, % at 1 µM; 360,000 compounds, 2.3% hits; in the data active = inhibition above about 27%;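 also: 0% = vehicle and 100% = reference inhibitor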
Mtb betalactam – beta-lactam sensitization of Mtb H37Rv; M. tuberculosis H37Rv growth with meropenem, percent inhibition; inhibition, % at 25 µM; 330,000 compounds, 0.27% hits; AID 434955; call rule not given here;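 also: growth measured after seven days incubation then overnight dye step; 0% = bacteria only wells and 100% = bacteria with antibiotic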
PriA SSB inh – K. pneumoniae PriA-SSBct interaction inhibition | AID 1272365 | AlphaScreen SSBct-PriA binding, biotinylated peptide | 430,000 compounds, 0.6% hits | inhibition, % at 33 µM; in the data active = inhibition mostly above about 37%, no sharp cut-off; inactive = mostly below about 20%;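 also: plate controls were negative control peptide for no effect and reference peptide for full effect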
GDH-TPI counter – counter-screen for M. tuberculosis FBA inhibitors: GDH-TPI coupled enzymes; GDH-TPI coupled enzyme counterscreen, NADH absorbance; inhibition, % at 4.8 µM; 360,000 compounds, 1.2% hits; AID 588335; in the data active = inhibition above about 30%;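 also: 0% = DMSO wells and 100% = wells lacking the enzyme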
Rv3671c inh – inhibits the M. tuberculosis serine protease Rv3671c; AID 2606; inhibition, % at 5.96 µM; P9WHR9; 320,000 compounds, 0.048% hits; in the data active = inhibition above about 38%;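 also: extracellular domain of Rv3671c used as enzyme; 0% = enzyme with DMSO and 100% = no enzyme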
Active calls of the source: *; i = inactive; · = no result shown; + = active, no number.

SMILES	Mtb UGM inh	FBA Mtb inh	Mtb betalactam	PriA SSB inh	GDH-TPI counter	Rv3671c inh
COc1cccc(-c2cc(C(=O)NCC3CCCO3)c3ccccc3n2)c1 (stereo not given)	1	-6	-3	-2	8	-3
Cc1cccc2c1-c1sc(C(=O)NCCCN3CCC(C)CC3)cc1CO2	0	+	3	-19	16	-12
O=C(CSc1nnc2ccc(-c3cccnc3)nn12)Nc1ccc(Cl)c(Cl)c1	·	·	·	-10	·	·
C=CC#CC[N+]1(CC#Cc2ccccc2)CCOCC1	·	2	·	54*	9	·
C=CCN1C(=O)C(C)(C)COc2cc(NS(=O)(=O)CC)ccc21	·	·	·	-20	·	·
COc1cc2ccccc2cc1C(=O)Nc1nccs1	2	13	61	-11	5	-12
CCn1c(=S)sc2c(=O)[nH]c(SCC(=O)Nc3cc(OC)ccc3OC)nc21	-4	-2	3	-2	34*	-2
COc1ccc(C=NNC(=O)c2nc(-c3ccccc3)n(-c3ccccc3)n2)cc1	·	·	·	-2	·	·
CCCn1c(=O)c2ccc(C(=O)NC3CCCCC3)cc2n2c(=O)n(Cc3cccc(OC)c3)nc12	·	·	·	-11	·	·
COc1ccc(-c2nn(-c3ccccc3)cc2CO)cc1	-1	2	52	-12	12	-4
N#Cc1c(NC(=O)c2cc(C3CC3)on2)sc2c1CCC2	3	1	3	-8	34*	2
Cc1ccc(NC(=O)c2ccc(Br)o2)c([N+](=O)[O-])c1	·	1	·	-6	-9	·
Cc1nc2ccccn2c1C(=O)N/N=C/c1cc(C)n(-c2ccc(Br)cc2)c1C	-1	0	45	·	37*	0
Cc1ccc(S(=O)(=O)NCc2ccc3[nH]c(C)cc3c2)cc1	-3	0	5	43*	14	2
Cc1cc(C(F)(F)F)c2c(=O)[nH]c(=O)n(Cc3ccccc3)c2n1	3	-1	-7	-10	4	-1
COc1cc(/C=N/NC(=O)c2ccc3c(c2)OCO3)ccc1O	0	1	4	·	35*	·
O=C(O)COc1ccc(/C=N/NC(=O)/C(=C/C=C/c2ccccc2)NC(=O)c2ccccc2)cc1	2	3	3	·	55*	-1
Cc1ccccc1-c1nc(CS(=O)CC(=O)NC(C)CCc2ccccc2)c(C)o1 (stereo not given)	2	3	-7	60*	-5	-4
C=COC(=O)c1sc2nc(C)cc(C)c2c1N	4	134*	3	-5	1	4
COc1ccc(NC(=O)NS(=O)(=O)c2ccc(C)cc2)cn1	67*	5	19	6	17	·
COc1ccccc1-c1nnc(NC(=O)c2ccc(S(=O)(=O)N(C)C)cc2)o1	-2	-2	45	2	34*	-20
CCCS(=O)(=O)N1CCc2ccc(NC(=O)COc3ccccc3F)cc2C1	·	·	·	-3	·	·
Cc1nnsc1C(=O)N1CCC[C@H](Cc2nc(-c3ccsc3)no2)C1	·	·	·	-7	·	·
O=C(NN=Cc1ccc2c(c1)OCO2)c1ccc2ccccc2n1	·	·	·	9	·	·
O=C(O)c1ccc(N/N=C/c2ccc(-c3cccc(Cl)c3)o2)cc1	1	19	35	i	46*	2
SMILES	Mtb UGM inh	FBA Mtb inh	Mtb betalactam	PriA SSB inh	GDH-TPI counter	Rv3671c inh
CSc1ncc(Cl)c(C(=O)Nc2cccc3cccnc23)n1	·	·	·	-2	·	·
CN(C)c1ccc(/C=C2\SC(=O)N(CCc3nnc(N)s3)C2=O)cc1	-1	-22	19	-4	32*	-14
COc1ccc(CCn2c(=N)c(C(=O)NCc3ccco3)cc3c(=O)n4ccccc4nc32)cc1	-1	7	12	11	-1	-5
C/C(=N\NC(=O)Cn1ccc(C(F)(F)F)n1)c1ccc(N2CCOCC2)cc1	1	-2	-3	·	9	2
COc1ccc(C)cc1NC(=O)N1CCN(c2cc(-n3ccnc3)ncn2)CC1	·	·	·	-9	·	·
CC(/C=C/C=C/c1ccccc1)=N/NC(=O)C(O)c1ccccc1 (stereo not given)	1	-3	28	·	50*	-1
Nc1ccc2nc(CCCCCCCCc3nc4ccc(N)cc4[nH]3)[nH]c2c1	1	6	4	49*	3	9
COc1cc(Cn2c3ccc(NC(=O)CCc4ccccc4)cc3c(=O)n2C)ccc1F	·	157*	·	·	13	·
Cc1nc(NC(=O)c2ccccc2)sc1-c1csc(Nc2cccc(F)c2)n1	-2	·	0	·	·	-14
CCOc1ccc(C=NNC(=O)C(=O)NCc2ccco2)cc1	·	·	·	-7	·	·
CC(C)n1c(=O)c2ccccc2n1Cc1cn(Cc2cccs2)nn1	·	152*	·	·	·	·
Cc1cccc(CSc2cccc3cccnc23)c1	2	11	100	95*	2	-32
O=S(=O)(NCC1(Sc2ccccc2)CCOCC1)c1ccc(Br)s1	·	·	·	-21	·	·
COc1ccc(CC(=O)N2CCC3(CC2)OC(=O)c2ccccc23)cc1OC	·	·	·	-5	·	·
COC(=O)C1=CN(c2ccc(Cl)cc2)C=C(C(=O)OC)C1c1ccc([N+](=O)[O-])cc1	-6	-1	3	16	2	·
Sc1n[nH]c(-c2ccccn2)n1	·	·	·	113*	·	·
CCCN(CCC)C1=CC(=[N+]2CCCC2)CC(C)(C)C1	-1	-3	-5	9	46*	2
O=C(NCCc1cccs1)c1ncc(-c2ccccc2)o1	·	·	·	-20	·	·
O=C(c1ccsc1)N1CCC(c2cccs2)CC1	·	·	·	-6	·	·
O=C(c1csc(NS(=O)(=O)c2ccccc2)n1)N1CCN(c2ccccc2F)CC1	·	·	·	-1	·	·
N=C1CCC(=N)c2c1c(O)c1ccccc1c2O	2	0	7	74*	-3	-17
Cc1ccc(-n2c(C)nc3ccc(NC(=O)c4cccc([N+](=O)[O-])c4C)cc3c2=O)cc1	·	·	·	10	·	·
CCOC(=O)c1ccc(NC(=O)/C(C#N)=C/c2ccc(-c3cccc([N+](=O)[O-])c3)o2)cc1	·	·	·	-19	·	·
COc1cc(/C=C/C(=O)NCCn2c(C)cc3ccccc32)cc(OC)c1OC	-4	1	-2	48*	0	4
COc1cccc(-c2csc(NC3OC(=O)c4c3ccc(OC)c4OC)n2)c1 (stereo not given)	-2	2	50	3	-7	6
SMILES	Mtb UGM inh	FBA Mtb inh	Mtb betalactam	PriA SSB inh	GDH-TPI counter	Rv3671c inh
COc1ccc(NC(=O)CSc2nc(N3CCc4ccccc4C3)nc3ccccc23)c(OC)c1	·	·	·	-4	·	·
O=C(c1ccc2nsnc2c1)N1CC(n2cc(COc3ccccc3)nn2)C1	·	·	·	-15	·	·
CC(=O)c1sc(NC(=O)c2ccco2)nc1-c1ccccc1	1	-6	-6	1	16	-14
Cc1ccc(C(=O)CSc2[nH]c(=O)ncc2C)cc1	·	·	·	0	·	·
COCCCn1c(-c2ccc(Cl)cc2)n[nH]c1=S	-3	28*	-14	-10	11	2
COc1ccc(-c2ccc(C(=O)NCc3ccccc3)c3occc23)c(C)c1	·	22	·	·	4	·
Cc1cc(C)c2nc(-c3ccccn3)cc(C(=O)Nc3ccc(S(=O)(=O)Nc4onc(C)c4C)cc3)c2c1	1	-3	5	19	16	-1
CC(C)c1ccc2oc(-c3ccc(N)cc3)nc2c1	0	191*	49	-10	29	-5
Oc1ccc(C=NNc2cc(N3CCOCC3)nc(N3CCOCC3)n2)cc1	·	·	·	17	·	·
CCOC(=O)c1sc(=NC(=O)c2ccco2)n(C)c1C	3	1	-5	-7	38*	-6
CN1CC[C@H](NCc2ccccn2)C1=O	·	·	·	-6	·	·
CC(=O)Nc1ccc(NC(=O)CSc2nccn2Cc2ccc(Cl)cc2)cc1	0	1	-1	1	-8	-5
Cc1ccc2c(c1)c1cccc3c1n2CCN3CCC(N)=O	1	49*	14	58*	6	6
